# From PubChem BioAssay (NCI)
# Compounds without any hit were thinned out: in the full panel of roughly 79,000, 15% have a hit. Unmarked numbers belong to inactive results. Calls of active or inactive are those of the source. Cut-off read from the data, not from the text of the source: active = growth inhibition above about 70%; inactive = the rest.
# How the values were obtained:
# [1] = NCI Yeast Anticancer Drug Screen. Data for the rad50 strain (AID 155);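 note: 0% = growth of vehicle-only cultures of the same strain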; settings: S. cerevisiae rad50 strain growth inhibition; at 50.0 µM; hits give high values
# In short: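 A DNA repair-deficient yeast mutant serves as the test organism; compound-induced growth inhibition is calculated against vehicle-treated cells.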
# [2] = NCI Yeast Anticancer Drug Screen. Data for the mec2-1 strain (AID 157); settings: S. cerevisiae mec2-1 strain, at 50.0 µM, hits give high values
# In short: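 Compounds were applied to mec2-1 yeast cells. Their growth was then compared with that of vehicle-treated cultures to give growth inhibition.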
# [3] = NCI Yeast Anticancer Drug Screen. Data for the sgs1 mgt1 strain (AID 161);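 note: 0% = growth of cultures given vehicle only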; settings: S. cerevisiae sgs1 mgt1 strain, at 50.0 µM, hits give high values
# In short: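 This yeast growth screen uses a strain with defined DNA-repair lesions; compound-treated growth is compared with vehicle-treated growth.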
# [4] = NCI Yeast Anticancer Drug Screen. Data for the cln2 rad14 strain (AID 165);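 note: 0% = growth equal to vehicle treated cultures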; settings: S. cerevisiae cln2 rad14 strain, at 50.0 µM, hits give high values
# In short: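 Strain: cln2 rad14 yeast, altered in cell cycle control and DNA damage repair. Read-out: growth inhibition vs vehicle.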
# [5] = NCI Yeast Anticancer Drug Screen. Data for the bub3 strain (AID 167); settings: S. cerevisiae bub3 mutant strain, at 50.0 µM, hits give high values
# In short: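 Inhibition values come from growth of compound-treated mutant yeast normalised to vehicle-treated controls.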
# [6] = NCI Yeast Anticancer Drug Screen. Data for the mlh1 rad18 strain (AID 175); settings: S. cerevisiae mlh1 rad18 strain growth inhibition; at 50.0 µM; hits give high values
# In short: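 A repair-deficient yeast strain is exposed to test compound, and growth is scored relative to vehicle-treated controls.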
SMILES,growth inhibition [1],growth inhibition [2],growth inhibition [3],growth inhibition [4],growth inhibition [5],growth inhibition [6]
CCOC(=O)c1cc2c(nc1NCc1ccccc1)C(=O)CCCC2,7.95%,22%,30.8%,10.3%,26.4%,17.6%
CCCC(=O)Nc1cc(C(=O)N2C[C@H]3C[C@@]34C2=CC(=O)c2[nH]cc(C)c24)n(COC)c1,43.9%,59.2%,68.2%,41.4%,5.85%,69.8%
O=C(O)/C=C(/Oc1ccccc1)c1ccccc1,-12.3%,-7.7%,-7.95%,-8.7%,-19.8%,-3.55%
CCOC(=O)c1c(C)csc1NC(=O)CSCC(=O)OC,10.2%,-4%,30.5%,19.9%,41%,31.6%
CCSc1nnc(-c2ccccc2)nc1Cc1ccc(OC)cc1,-38.2%,-13.2%,-62.7%,-12.8%,-30.5%,-39.5%
S=C(S)N1CCN(c2cccc(Cl)c2)CC1,40.2%,16.1%,58.5%,44.7%,47.1%,70.5% (active)
O=C(OCc1ccccc1)c1ccc(Cl)cc1,22.9%,5.7%,20.6%,15.2%,-1.65%,4.4%
CC1CCN(C(=O)Nc2ccccc2)CC1,-7.1%,-17.2%,4.9%,-51.3%,-6.05%,-10.7%
CC1(C)C2CC=C(/C=N\Nc3ccc([N+](=O)[O-])cc3[N+](=O)[O-])C1C2 (stereo not drawn),-1.5%,1.95%,-2.3%,-3.35%,-11.6%,-12.1%
CCOC(=O)Cc1csc2[n+]1C(=O)/C(=C/c1cccc(OC)c1O)S2,45.1%,9.8%,53.4%,-10.2%,13.3%,38.2%
O=C(c1ccc(OC(=O)c2ccccc2O)cc1)c1ccc(OC(=O)c2ccccc2O)cc1,27.6%,6.75%,29.3%,-100%,8.3%,15.9%
CC1CCC2OC23C(=O)C2OC2C(C(C)(C)O)C13C (stereo not drawn),-3.25%,-2.35%,-10.7%,2.5%,5.65%,12.8%
CCOC(=O)c1[nH]c(Cc2[nH]c(C(=O)OCC)c(CC)c2C)c(C)c1CC,7.8%,-1.1%,-4.75%,-3.65%,-4.7%,24.2%
CC1=C[C@@H]2[C@@H](CC(CO)=C[C@H]3[C@@H]4C(C)(C)[C@]4(OCC(C)C)[C@H](OCC(C)C)[C@@H](C)[C@]23O)C1=O,-13.7%,-14.2%,-55.5%,-0.1%,-69.2%,-13.9%
Nc1nc(I)nc2c1ncn2C1OC(COS(N)(=O)=O)C(O)C1O (stereo not drawn),67%,67.5%,40.9%,63.6%,43.9%,78.3% (active)
COc1cc(C=Nc2ccccc2)ccc1OC(=O)c1ccccc1,15.8%,23.2%,17.6%,28.7%,16.9%,14.6%
CCCCNC(=O)C(c1ccccc1)c1ccccc1,22.1%,14.9%,10.8%,-12.3%,14.3%,4.2%
Cc1ccccc1C(c1ccccc1C)c1ccccc1C,-10.8%,1%,-10.8%,-15.6%,1.25%,-19.6%
CCOC(=O)NC(C#N)=C(Cl)Cl,37.5%,47%,49%,14.1%,38.5%,43.6%

SMILES,growth inhibition [1],growth inhibition [2],growth inhibition [3],growth inhibition [4],growth inhibition [5],growth inhibition [6]
S=C1N(c2ccccc2)CCN1c1ccccc1,-15.2%,-14.9%,-21.9%,-17.2%,-18.9%,-2.65%
c1ccc(-c2ccc3c(c2)NCCN3)cc1,-3%,9.35%,-13.6%,-4.35%,7.25%,21.4%
CN(CC#N)[C@H]1CCC[C@]1(O)C#C[Si](C)(C)c1ccccc1,9.15%,-19.8%,19.1%,30.9%,9.05%,1.55%
Cc1cc(C)c(C(=O)OCCN(C)C)c(C)c1,10.8%,2%,9.9%,-5.25%,0.5%,-0.6%
Cc1nccnc1N1CCCCC1,19.7%,-0.75%,-5.8%,15.9%,1.9%,-11.3%
CC1OC(c2ccccc2)C(=O)N1C1(C)C(=O)N2CCOC21c1ccccc1 (stereo not drawn),8.4%,11.2%,2.15%,5%,-1.95%,-3.05%
CN(C)c1nc(=O)c2ccccc2o1,-41%,-14.1%,-28.4%,-36.5%,-7.75%,-5.05%
O=C(O)C1C2CCC(O2)C1C(=O)NCc1cccnc1 (stereo not drawn),23.1%,-3.8%,-11.7%,-9.9%,-11%,2.85%
Cc1cccc(-c2nnc3s/c(=C\c4ccc5c(c4)OCO5)c(=O)n23)c1,-20.1%,-12.2%,-1.45%,11.7%,4.35%,0.65%
Cc1cc2c(c(C)c1O)C(C)(C)CN2C(=O)C(C)(C)C,-12.2%,-53%,2.55%,-8.85%,2.1%,-10.9%
COc1c(O)ccc(/C=N/NC(=S)NCOCCOC(C)=O)c1OC,0.85%,-3.8%,1.7%,21.9%,9.95%,-10.6%
NC(=O)/C=C/c1ccc([N+](=O)[O-])cc1,33%,-6.85%,-9%,-74%,4.6%,-3.4%
CSc1[nH]c2ncnc(Cl)c2c1C#N,23.6%,10.3%,15.9%,-21.8%,-27.3%,21.7%
CC(=O)OC1CCC2(C)C(CCC3C2C(=O)C(Br)C2(C)C(C(C)=O)CCC32)C1 (stereo not drawn),-1.2%,0.5%,7.95%,16.9%,13.3%,25.4%
CCCSc1nnc(SCCC)c2[nH]cnc12,0.85%,-5.45%,0.95%,-22.3%,2.4%,-8.7%
O=C(Nc1cccc(Cl)c1)OC1C=CCC1 (stereo not drawn),3.4%,1.75%,2.65%,-20.1%,-2.15%,-15.5%
COC(=O)c1c(-c2ccc(OC)c(OC)c2)cn(C)c1C,19.4%,12.8%,21%,-6.15%,10.5%,25.2%
Cc1ccc(C(N)=O)cc1,20%,-8.65%,-1.55%,-31.1%,17.9%,42.1%
Cn1cnc(=S)c2ccccc21,-11%,-12.8%,-18.3%,-6.05%,0.8%,-29.1%
